Bioassay records from PubChem BioAssay.
This is a sample that favours compounds with a hit; in the whole collection about 2.4% have one here.
D2 ag-1: activates the human D2 dopamine receptor; P14416; HEK293 T-REx D2 cells, calcium flux agonist mode; activation, % at 2 µM; 0.53% of 340,000 active;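 active means activation over 3 SD above normal in the single-dose calcium agonist read, cut at about 30% in these data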
Target sequence (P14416 whole entry, looked up): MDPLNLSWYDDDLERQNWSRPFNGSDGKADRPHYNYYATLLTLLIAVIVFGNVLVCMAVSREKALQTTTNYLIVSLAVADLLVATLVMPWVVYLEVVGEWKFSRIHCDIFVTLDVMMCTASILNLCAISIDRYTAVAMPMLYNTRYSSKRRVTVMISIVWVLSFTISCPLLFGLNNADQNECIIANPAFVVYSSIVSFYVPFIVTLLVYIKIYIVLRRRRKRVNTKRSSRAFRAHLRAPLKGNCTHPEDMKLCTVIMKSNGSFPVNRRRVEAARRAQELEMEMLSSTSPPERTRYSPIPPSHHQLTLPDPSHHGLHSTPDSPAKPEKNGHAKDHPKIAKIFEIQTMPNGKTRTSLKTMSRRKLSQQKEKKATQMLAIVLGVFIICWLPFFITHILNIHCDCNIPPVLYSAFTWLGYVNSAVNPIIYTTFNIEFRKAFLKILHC
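HEK293 Trex D2 cells, tetracycline-induced, o/n 30 C 5% CO2; no-wash Ca dye, RT 30–90 min; 10-cycle baseline, 23 nl cpd added, kinetic Ca read 180 s; agonist hits = positive Ca response.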
D2 PAM-1: positively modulates the human D2 dopamine receptor allosterically | HEK293 T-REx D2, calcium flux, EC20 dopamine potentiation | potentiation, % at 10 µM | 0.34% of 340,000 active | AID 485347;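 active means potentiation over 3 SD above the plate norm, cut at about 30% in these data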
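Tetracycline-induced Hek293 Trex D2 cells, force-coupled to calcium, loaded with no-wash calcium dye. Compound added with 180 s kinetic read for agonism, then EC20 dopamine and a further 180 s read for potentiation.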
D2 ag-2: agonists of human D2 dopamine receptor (beta-arrestin). activation, % (test concentration not listed). 0.084% of 360,000 active. AID 624465. P14416. DiscoveRx PathHunter D2 beta-arrestin, luminescence, 90 min; 100% = 57 uM dopamine signal; in the data active means activation above about 40%
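Agonist mode: compounds alone added to overnight-plated D2 PathHunter cells for 90 min at 37 C, with 57 uM final dopamine (EC100) defining full response. Beta-arrestin recruitment detected by chemiluminescent reagent, read after 1 h at ambient temperature.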
D2 antag: D2 dopamine receptor (human) antagonism; inhibition, % at 10 µM; AID 485344; 2% of 340,000 active; HEK293 TREx D2 cells, calcium flux, dopamine EC80; P14416; in the data active means inhibition above about 30%; inactive means below that, where a call was filed
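Read-out: kinetic calcium fluorescence (1 cycle/s) in inducible HEK293 T-REx D2 cells after an EC80 dopamine addition that followed 180 s compound preincubation. Loss of the dopamine response indicates antagonism.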
D2 PAM-2: human D2 receptor positive allosteric modulation | DiscoveRx D2 beta-arrestin cells, luminescence, 90 min; 100% = 57 uM dopamine signal | potentiation, % (test concentration not listed) | 0.23% of 360,000 active | AID 624464; in the data active means potentiation above about 50%
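D2 cells co-treated with compound plus 50 nM dopamine (EC20) for 90 min at 37 deg C to detect potentiation. Beta-arrestin recruitment was read as enzyme-fragment luminescence after 1 h at ambient temperature. Full response was set by 57 uM dopamine.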
A number is an active result; i = inactive; ? = inconclusive; nt = no result given.

SMILES | D2 ag-1 | D2 PAM-1 | D2 ag-2 | D2 antag | D2 PAM-2
COc1cc(C(=O)N(C)CC2CCN(CCc3cccc(C(F)(F)F)c3)CC2)ccc1C | i | i | i | i | i
COc1ccc(CCNCC(=O)Nc2c(C)cc(C)cc2C)cc1OC | i | i | i | 44.9 | i
O=C(CSc1nnc(Cc2ccccc2)o1)Nc1cccc(F)c1 | i | i | i | i | i
O=[N+]([O-])c1ccc(N2CCN(Cc3cccc([N+](=O)[O-])c3)CC2)cc1 | i | i | i | i | i
OCCN1CCN(CC/C=C2/c3ccccc3CSc3ccccc32)CC1 | nt | nt | i | nt | i
CCOc1ccc(NC(=O)c2ccc(F)c(S(=O)(=O)NCc3ccc4c(c3)OCO4)c2)cc1 | i | i | nt | nt | nt
CC(Sc1nccn1C)C(=O)Nc1ccc(Cl)cn1 (stereo not drawn) | i | i | i | 49 | i
CCc1ccc(CNC(=O)c2cnc3sc(N4CCCCC4)nn3c2=O)cc1 | i | i | nt | nt | nt
Cc1ccc(NC(=O)CCCn2c(=O)c3cccn3c3ccccc32)c(C)c1 | i | i | nt | nt | nt
COc1ccc(-c2noc(-c3ccc(Cl)cc3[N+](=O)[O-])n2)cc1OC | i | i | ? | i | 89.1
O=C(CCCN1C(=O)/C(=C\c2cccs2)SC1=S)Nc1ccc(C(=O)O)cc1 | nt | nt | i | nt | i
COc1ccccc1-c1cc(C(=O)N/N=C/c2ccc(C)s2)c2ccccc2n1 | i | i | i | 47.7 | i
CC(C)(C)c1ccc(C(=O)NC(=S)NNC(=O)c2cccs2)cc1 | 51.0 | i | i | 56.4 | i
CCn1c(CNC(=O)C23CC4CC(CC(C4)C2)C3)nnc1SCC(=O)Nc1nnc(C)s1 | i | 43 | i | i | i
COc1cc(OC)c(NC(=O)C(C)n2nc(-c3ccc(C)c(C)c3)ccc2=O)cc1Cl (stereo not drawn) | i | i | nt | nt | nt
Cc1ccccc1/C=N/NC(=O)c1cccnc1 | i | i | i | i | i
O=C(O)c1ccc(N=Cc2c(O)ccc3ccccc23)cc1 | 39 | i | i | i | i
CCOC(=O)c1cc2c(c(CSc3nc4ccccc4c(=O)n3Cc3ccco3)c1)OCOC2 | i | i | i | 31 | i
O=c1c2ccccc2n2nnnc2n1-c1ccccc1 | i | 32.5 | i | i | i
CCC(=O)C1=C(c2cccc([N+](=O)[O-])c2)N(C(=O)CC)n2c(nnc2-c2ccccc2)S1 | i | i | nt | nt | nt
CCCCN1C(N)=NC[C@H]1Cc1ccc(O)cc1 | i | i | i | 48 | i
O=C1CCCN1Cc1ccccc1 | i | i | i | 30 | i
COc1ccc(C(C(=O)NC2CCCC2)N(C(=O)c2ccoc2C)c2ccc(C)cc2)cc1 (stereo not drawn) | i | i | i | 50.1 | i
CCn1nc(C)c(NC(=O)CCSc2nc(-c3ccco3)cc(C(F)(F)F)n2)c1C | i | 31 | i | i | i
CCN1CCN(C/C(C)=C/c2ccccc2)CC1 | i | i | i | i | i
SMILES | D2 ag-1 | D2 PAM-1 | D2 ag-2 | D2 antag | D2 PAM-2
COc1cc(C(=O)OC(C)CN2CCN(C)CC2)cc(OC)c1OC (stereo not drawn) | i | i | i | i | i
Cc1ccc(SC[C@H](c2ccccc2)N2CCN(CCc3ccccc3)CCC2=O)cc1 | i | i | i | 40.7 | i
CCC(C)NC(=O)C(CCSC)NC(=O)c1ccccc1 (stereo not drawn) | i | i | i | i | i
CN(C)CCNc1ncnc2c1sc1nc(N3CCCC3)c3c(c12)CC(C)(C)OC3 | i | i | i | i | i
Cc1cc(=O)[nH]c(SCC(=O)Nc2c(C)n(C)n(-c3ccccc3)c2=O)n1 | i | i | i | i | i
CC(C)n1nnnc1SCC(=O)N1N=C(c2cccs2)CC1c1cccs1 (stereo not drawn) | i | i | i | 39 | i
COc1ccc(NC(=O)c2oc3ccccc3c2NC(=O)C23CC4CC(CC(C4)C2)C3)c(OC)c1 | i | i | nt | nt | nt
NC(=O)c1cccnc1 | i | i | i | 40 | i
Cc1cc2oc(C(=O)Nc3cccc(-c4nc5ccccc5o4)c3)c(C)c2cc1C | i | i | nt | nt | nt
COCCCNCCOc1ccccc1-c1ccccc1 | i | i | i | 93 | i
Cc1ccc(Cl)cc1N1CCN(C(=O)CCCCCn2c(=O)[nH]c3ccccc3c2=O)CC1 | i | i | nt | nt | nt
CCC(C)Sc1nc2c(c(=O)[nH]c(=O)n2C)n1CCc1ccccc1 (stereo not drawn) | i | i | i | i | i
Cc1cccc(CN2C(=O)c3ccccc3Sc3ccc(C(=O)NCc4cccs4)cc32)c1 | i | i | nt | nt | nt
CN(C)c1ccc(NC(=O)c2cccc(N3C(=O)C4C5C=CC(C5)C4C3=O)c2)cc1 (stereo not drawn) | i | i | i | 36 | i
CCOC(=O)C1=C(C)N(CCCCCC(=O)O)C(=O)NC1c1ccc([N+](=O)[O-])cc1 (stereo not drawn) | 31 | i | i | i | i
CC(=O)Nc1ccc(N(C(=O)c2ccco2)C(C(=O)NC2CCCCC2)c2ccccc2)cc1 (stereo not drawn) | i | i | i | 36.7 | i
Cc1c(Br)c([N+](=O)[O-])nn1CC(=O)NC1CCCCCC1 | i | i | i | 41 | i
Cc1nc2ccc(NC(=O)c3ccc(Cl)c([N+](=O)[O-])c3)cc2s1 | i | i | i | i | i
CCCCN1CCC(COC(=O)c2cc(Cl)c(N)c3c2OCCO3)CC1 | i | i | i | 64.1 | i
O=C(CSc1nccn1Cc1ccc(Cl)cc1)NC1CCCC1 | i | i | nt | nt | nt
Cc1ccc(C)c(OCCCN2CCc3ccccc3C2)c1 | i | i | i | 70 | i
O=C(CN1CCN(c2ccccc2F)CC1)c1c[nH]c2ccc(F)cc12 | i | i | i | 35 | i
CCCCN(C)C(=O)c1nc2ccccn2c1CN1CCN(c2cnccn2)CC1 | i | i | i | i | i
COc1ccc(N2CCN(CCC(N)=O)CC2)cc1 | i | i | i | i | i
CCN(C(=O)C1CCN(S(=O)(=O)c2ccc3c(c2)oc(=O)n3C)CC1)c1cccc(C)c1 | i | i | i | 39 | i
Cc1ccccc1S(=O)Cc1ccc(C(=O)NC2CCN(Cc3ccccc3)CC2)o1 (stereo not drawn) | i | i | i | 43.9 | i
COc1ccc(CC(=O)NCC2CCCN(Cc3ccccc3Cl)C2)cc1 (stereo not drawn) | i | i | i | i | i
CC1C/C(=N/O)C(C)CN1 (stereo not drawn) | i | 31 | i | i | i
CC1(C)CC(NC(=O)c2cc([N+](=O)[O-])cc([N+](=O)[O-])c2)CC(C)(C)N1 | i | i | i | i | i
CCN(CC)c1ccc(/C=C2\C(=O)c3ccc(C(=O)O)cc3C2=O)cc1 | 109.9 | i | i | 54.4 | i
